From PMC7819943, “Rice protein-binding microarrays: a tool to detect cis-acting elements near promoter regions in rice”
In all, about 68,000 sequences were measured (“fluorescence intensity (a.u.)”: median about 9,100, highest 2% from about 16,000 on). The full list was thinned out, with the highest values kept by preference.

Target: OsWRKY34 (Oryza sativa, UniProt Q0JBA9 1-250)
Test: protein-binding microarray (RPBM); PBS, 2% BSA, 51.3 ng/ul salmon testes DNA, 50 uM zinc acetate, 200 nM TF, 25 C, 1 h; high values mean tight binding
Settings: protein: recombinant; tags: N-terminal polyhistidine and DsRed monomer fusion (pET32a); label: CyDye5-dUTP incorporated in the synthesized complementary strand; 3' TTTTT single-stranded linker to array surface; dsDNA, one strand shown
Method in brief: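 Transcription factors were made in E. coli BL21-CodonPlus as N-terminal fusions to a polyhistidine tag and DsRed, then purified on Ni–NTA. After primer extension with Cy5-dUTP and blocking with 2% BSA, a custom Agilent array was exposed for 1 h at 25 °C to 200 nM protein in PBS, 2% BSA, salmon testes DNA and 50 µM zinc acetate. Washed arrays were scanned on an Axon 4000B, and the binding signal is per-feature fluorescence intensity in arbitrary units.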

Sequence of OsWRKY34 (Q0JBA9 entry or part of it): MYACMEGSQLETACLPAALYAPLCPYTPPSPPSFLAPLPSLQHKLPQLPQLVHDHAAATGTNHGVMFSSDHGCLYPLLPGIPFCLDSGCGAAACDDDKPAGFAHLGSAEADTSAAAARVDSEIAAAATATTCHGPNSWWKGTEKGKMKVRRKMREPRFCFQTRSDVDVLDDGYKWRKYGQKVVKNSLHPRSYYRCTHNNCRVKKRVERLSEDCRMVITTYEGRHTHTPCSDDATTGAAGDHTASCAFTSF

| Sequence | binding signal |
| --- | --- |
| CCCATTTGCCATGTCAACGCACCGTACTAATTAATCCTTGCGGAGTCACCTAGTGCAG | 10200 fluorescence intensity (a.u.) |
| GCTCTCTTTCCGCTTCTACCCTCGTCACGTCCACGAAATCCGGAGTCACCTAGTGCAG | 14900 fluorescence intensity (a.u.) |
| CTCGATTGCGTGTTGTAGATTTTGTGTTTTTGTTCTTGCGCGGAGTCACCTAGTGCAG | 8030 fluorescence intensity (a.u.) |
| ATAGTTGTTTTGCCTACCCCACCCATGCCGAAGATGGACACGGAGTCACCTAGTGCAG | 8790 fluorescence intensity (a.u.) |
| ATATTTAAAAAAGTCAACGGCGTCAAACATTTTGAGATAGCGGAGTCACCTAGTGCAG | 9320 fluorescence intensity (a.u.) |
| GATGTGCCCTTTATTCACAACATTTAACAATTGTTACTTGCGGAGTCACCTAGTGCAG | 8520 fluorescence intensity (a.u.) |
| GGGTACAGGGGTGGGGACTTGGGTGTGTTGTGGTGGTTACCGGAGTCACCTAGTGCAG | 12400 fluorescence intensity (a.u.) |
| TCCAACTCACTTATCTCGTTTTCCGCGCACACGTTTTTTACGGAGTCACCTAGTGCAG | 16500 fluorescence intensity (a.u.) |
| GTGGTTGATTTGACCTTTTACATTGTACAGATGGTATTGGCGGAGTCACCTAGTGCAG | 8480 fluorescence intensity (a.u.) |
| CAACCTCTCCGGGGCGGGGCTGGCCGGCGAGCTGGCGGCGCGGAGTCACCTAGTGCAG | 9150 fluorescence intensity (a.u.) |
| CTCCAACCTAACCCCTGCCTGCCTGCATCAACCATATATGCGGAGTCACCTAGTGCAG | 8720 fluorescence intensity (a.u.) |
| GAGGAGAGCAGAACAGAACAAGAGGAGGAGAACAAAAAAACGGAGTCACCTAGTGCAG | 8230 fluorescence intensity (a.u.) |
| TCCAGAAGACACCCGCCTGCTCCACTGCCGTTCCTGTCGACGGAGTCACCTAGTGCAG | 9120 fluorescence intensity (a.u.) |
| CTCTCTACGGCTAGCTACTCCCATTTGTGGTCAACACCTCCGGAGTCACCTAGTGCAG | 10500 fluorescence intensity (a.u.) |
| AGGCGCTCCATAGGCCTCGTCATCTTCACAGTCACACACCCGGAGTCACCTAGTGCAG | 11200 fluorescence intensity (a.u.) |
| AAGTACTCCCTCCGTATTTTAATGTATGACGCCGTTGACTCGGAGTCACCTAGTGCAG | 9690 fluorescence intensity (a.u.) |
| AGGAGGGCGGGGTCGTCGTCGTCCGGGGTGGTGGTGGCCGCGGAGTCACCTAGTGCAG | 17000 fluorescence intensity (a.u.) |
| CTTTTTTTTAATGTATTGATGCTTCTTTTCTAGTTTGTACCGGAGTCACCTAGTGCAG | 9060 fluorescence intensity (a.u.) |
| GGCCTGGAGCTCAGTCAAACAGTTTCAGCTCAGCTCTATCCGGAGTCACCTAGTGCAG | 8520 fluorescence intensity (a.u.) |
| CTGCGGCCCGGCGGGAGTGGGAGGGGCGGCGGGCCGGACCCGGAGTCACCTAGTGCAG | 9720 fluorescence intensity (a.u.) |
| GGCCTCATTCTGGGATCGTTTTATGGTGGGGTTATCGTTACGGAGTCACCTAGTGCAG | 20600 fluorescence intensity (a.u.) |

| Sequence | binding signal |
| --- | --- |
| TAGCTAGCTCTTGTACAGGTTTCCTCACCTGCTGTATCGACGGAGTCACCTAGTGCAG | 8060 fluorescence intensity (a.u.) |
| GGGCGGGCGGGCTCGAGGTTGTGGTGGGGCGTGTGGCAGGCGGAGTCACCTAGTGCAG | 18200 fluorescence intensity (a.u.) |
| GCCGGCGCCGGTGGCGTGCGGTCGTGGGCGGGAGGTGGTGCGGAGTCACCTAGTGCAG | 12300 fluorescence intensity (a.u.) |
| GGTTGGTGACGCGTTGTTGTTTGTTCCTCAAATTTGTTCTCGGAGTCACCTAGTGCAG | 16500 fluorescence intensity (a.u.) |
| AAAAATATATCCAAGCAAATTCACACAGTCAAGTTCACTCCGGAGTCACCTAGTGCAG | 14800 fluorescence intensity (a.u.) |
| TGAGAAGCACCGCTCTCTCCTGCACCCGTCTCACGTGCACCGGAGTCACCTAGTGCAG | 8300 fluorescence intensity (a.u.) |
| AGATCAGGTTTTCTCTTTGGTTGATTGTGTGTGGAAGATCCGGAGTCACCTAGTGCAG | 10100 fluorescence intensity (a.u.) |
| TTCCTGTTCCTGCAAGAAAACGCTCATCCTCTTGCTTTTTCGGAGTCACCTAGTGCAG | 9650 fluorescence intensity (a.u.) |
| CGCCGCCCATCTTGTCCCAATTCGGCTCCTATAAATTTCCCGGAGTCACCTAGTGCAG | 8750 fluorescence intensity (a.u.) |
| GTGGTGGTGCGCGGCGGCGGCGGCGGGGAGGGGTGTGTGTCGGAGTCACCTAGTGCAG | 24500 fluorescence intensity (a.u.) |
| ACCTAATATTTCCCGTGTTCTCTTCTACGAAAACGTATTTCGGAGTCACCTAGTGCAG | 10500 fluorescence intensity (a.u.) |
| TCATTATGGTGTTTCTTAATTGCTTTTTTCTTTTTATTATCGGAGTCACCTAGTGCAG | 8300 fluorescence intensity (a.u.) |
| CTCACGCGCTGCACCGCCGATACCCCACCCGCTGCTAGTTCGGAGTCACCTAGTGCAG | 8670 fluorescence intensity (a.u.) |
| TTCTCTTTTTCTTTTTATTTTTTCGTTCTCGTCGCCGCCGCGGAGTCACCTAGTGCAG | 8330 fluorescence intensity (a.u.) |
| ATTCTTCATTCTTTTTGTGTGTGTTTCAGTGTGTTTGTTTCGGAGTCACCTAGTGCAG | 15800 fluorescence intensity (a.u.) |
| TGTTGACTTTTTAGTACATATTTAACCATTTGTCTTATTACGGAGTCACCTAGTGCAG | 14900 fluorescence intensity (a.u.) |
| ACCTCAACAAAAGCTTTGTAGTAGCTCTTAATTGTTGGGTCGGAGTCACCTAGTGCAG | 8220 fluorescence intensity (a.u.) |
| GTGATAGAAAAGTTGTGTGTGTATGAAATGTTTGATGCGACGGAGTCACCTAGTGCAG | 8750 fluorescence intensity (a.u.) |
| GAGGGATGTCTTATATCTAGTTTTGTGGTTGGAGGATGATCGGAGTCACCTAGTGCAG | 8770 fluorescence intensity (a.u.) |
| CGCGCCCACCAGTCCACTCACGCGGTCACTCTCCTCCAGTCGGAGTCACCTAGTGCAG | 8140 fluorescence intensity (a.u.) |
| TCTGTCTATCCTTTGTAAAGTCACTTGCCCTTGCATTACTCGGAGTCACCTAGTGCAG | 16500 fluorescence intensity (a.u.) |
